# Measured values taken from PubChem BioAssay.
# Where “and” joins values, the source holds several entries; their conditions need not be identical. Equal values may be shown once.
# Experiment: viability loss with induced miR-34 in A549 – imaging, A549 dox-inducible miR-34, nuclei and caspase counts, primary screen (AID 1347080); note: test concentration not given here
# Settings: A549 miR-34 inducible, Hoechst nuclei count, 48 h; measured here: total cells without miR-34 induction
row,Structure (SMILES),cell count
1,CC(C)(C)OC(=O)NC1[C@H]2CNC[C@@H]12 (stereo partly drawn),10800
2,O=C1CC[C@@]2(O)C3Cc4ccc(O)c5c4C2(CCN3CC2CC2)[C@H]1O5 (stereo partly drawn),10300
3,N=C(N)c1ccc(CS(=O)(=O)F)cc1,10700
4,NC(CP(=O)(O)O)C(=O)O (stereo not drawn),10400
5,CCCCC/C=C\C/C=C\CCCCCCCC(=O)NCCO,5220 and 5490
6,CCCCCCCCCCCCCCCCOC[C@@H](COP(=O)([O-])OCC[N+](C)(C)C)OC(C)=O,5620
7,CCCCC/C=C\C/C=C\C/C=C\CCCCCCC(=O)NCCO,5990 and 5800
8,CCCCC/C=C\C/C=C\C/C=C\C/C=C\CCCC(N)=O,5750 and 5890
9,CCCCC/C=C\C/C=C\C/C=C\C/C=C\CCCCCC(=O)NCCO,5700 and 5690
10,CCCCC/C=C\C[C@@H](/C=C/C=C\C/C=C\CCCC(=O)O)OO,6220
11,CCCCC/C=C\C=C\[C@H](CCCCCCCC(=O)O)OO,6320
12,C[C@]12Cc3cn4c(nc3C=C1CCC1C2CC[C@@]2(C)[C@H]1CC[C@@]2(O)C#N)nc1ccccc14 (stereo partly drawn),1350
13,CC(N)c1cccc(Cl)c1Cl (stereo not drawn),9670
14,C=CCN1CC[C@]23CCCCC2[C@H]1Cc1ccc(O)cc13 (stereo partly drawn),10000
15,Clc1ccc(C2CC3CCC2N3)cn1 (stereo not drawn),6360
16,O=C1/C(=C/c2ccccc2)C[C@@]2(O)[C@H]3Cc4ccc(O)c5c4[C@@]2(CCN3CC2CC2)[C@H]1O5,478
17,COc1ccc2c(c1)C13CCCCC1C(C2)N(C)CC3 (stereo not drawn),9710
18,CCCC[C@H]1C(=O)O[C@H](C)[C@H](NC(=O)c2cccc(NC=O)c2OC)C(=O)O[C@@H](C)[C@@H]1OC(=O)CC(C)C,680
